Compound activity: PubChem, Columbia University Molecular Screening Center
Only some compounds are listed: those with a hit (about 1.5% of all), similar ones and a draw of the others.
VCAM1 TNFa inh – reduces TNF alpha induced VCAM1 expression in HUVEC | HUVEC TNFa-induced VCAM-1 immunofluorescence, high-content imaging | inhibition, % at 2 µM | hit rate 0.48% among 95,000;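 active = inhibition above the batch mean plus 3 SD, with images confirmed as a hit by eye, cut at about 37% in these data; inconclusive = inhibition above that limit but hit not confirmed in images; inactive = inhibition not above that limit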;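 note: 0% = TNF-stimulated DMSO wells and 100% = unstimulated control wells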
IL1B NFkB pot – enhances IL-1B driven NFkB nuclear translocation | hit rate 0.3% among 94,000 | activation, % at 2 µM | AID 819 | HUVEC IL-1B NFkB p65 nuclear translocation imaging;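 active = activation above 40%, about the mean plus 3 SD, also judged a hit on visual image review; inconclusive = activation above 40% but not a hit on visual review; inactive = activation not above 40% and no visual hit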;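 note: percent activation is computed from the nuclear over cytoplasmic p65 intensity ratio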
NFkB transloc inh – blocks IL-1B driven NFkB nuclear translocation in HUVEC cells; AID 796; inhibition, % at 2 µM; HUVEC IL-1B NFkB p65 nuclear translocation imaging; hit rate 0.43% among 94,000;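 active = inhibition above about 30% together with a positive call from visual inspection of the well image, limit read from the data; inconclusive = inhibition above a set limit but visual check negative; inactive = inhibition not above a set limit, visual check negative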;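 note: nuclear over cytoplasmic p65 intensity ratio measured by imaging; 0% = IL-1B stimulated DMSO wells and 100% = unstimulated DMSO wells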
HUVEC tox TNFa – HUVEC cytotoxicity counter-screen, TNF alpha stimulated; hit rate 0.17% among 93,000; cell count reduction, % at 2 µM; HUVEC TNFalpha-stimulated, Hoechst cell count, imaging;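 active = cell count reduction exceeding the screen mean by over 5 SD, scaled to untreated wells per plate, cut at about 78% in these data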;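 note: cells counted after 24 h of TNF alpha exposure following the 1 h pretreatment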
HUVEC tox IL1B – toxic to HUVEC cells under IL-1B stimulation | AID 845 | HUVEC cell count loss, Hoechst imaging, IL-1B stimulated | hit rate 0.41% among 94,000 | cell count reduction, % at 2 µM;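 active = cell count reduction more than 3 SD above the screen-wide mean, cut at about 70% in these data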;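 note: normalized per plate to untreated control cells as the no-loss baseline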
The depositor's hits bear a star; ? = inconclusive; . = no result given.

SMILES | VCAM1 TNFa inh | IL1B NFkB pot | NFkB transloc inh | HUVEC tox TNFa | HUVEC tox IL1B
c1ccc(-n2nnnc2OCCOc2nnnn2-c2ccccc2)cc1 | 15 | -24 | 24 | -31 | 94*
COC(=O)C1C(=O)C2=C(CC1C)NC(=O)CC2c1cccc(C)c1 (stereo not drawn) | 77* | 10 | -10 | 87* | 90*
Cn1nnnc1SCCNCc1cccnc1 | -16 | 5 | -5 | -17 | -12
O=C(CSc1nnc(Cn2nnc(-c3ccccc3)n2)n1-c1ccccc1)Nc1ccc(F)cc1 | 4 | -99 | 99* | -14 | 90*
CCOC(=O)N1CCC(NC(=O)CN(C)S(=O)(=O)c2cc3c(cc2Cl)NC(=O)CO3)CC1 | -9 | 6 | -6 | -40 | 2
O=C1CC(C(=O)Nc2ccc(C(=O)N3CCOCC3)cc2)C2(CCCCC2)O1 (stereo not drawn) | 14 | -1 | 1 | 12 | 90*
Clc1ccc(-n2ncc3c(NCc4ccc5c(c4)OCO5)ncnc32)cc1 | 80* | 8 | -8 | 28 | -14
CC(=O)c1c(C)oc2ccc(N(C(C)=O)S(=O)(=O)c3ccc(Cl)c([N+](=O)[O-])c3)cc12 | 88* | -8 | 8 | 8 | 1
CCOC(=O)CC1C(=O)NCCN1Cc1cccc(OC)c1 (stereo not drawn) | 21 | 25 | -25 | -35 | 7
CN(C)P(=NC(=O)COc1ccc(Cl)cc1Cl)(N(C)C)N(C)C | -6 | -3 | 2 | -15 | 10
COc1cccc(-c2nc(CS(=O)(=O)CC(=O)NCCCOC(C)C)c(C)o2)c1 | 8 | -12 | 12 | -31 | 95*
O=C(NCc1ccccc1)Oc1cccc(Cl)c1 | 14 | 42* | -42 | -5 | -62
CCNc1nc(NCC)n2c(SCc3ccc(F)cc3)nnc2n1 | 91* | 1 | -1 | 88* | 2
COc1ccccc1NC(=O)CCN1CC(C)OC(C)C1 (stereo not drawn) | 20 | 14 | -14 | . | -2
COc1ccc(Cn2c(CCCO)nc3ccccc32)cc1OC | 0 | -9 | 9 | 81* | 18
Cc1cc(OCn2ccc(C(=O)O)n2)ccc1Cl | -47 | 7 | -7 | -33 | -43
O=C(O)CCC(=O)N1CCN(c2ccccn2)CC1 | 1 | 11 | -11 | -12 | 22
COCC(=O)n1nc(-c2ccc(Cl)cc2)nc1NCc1ccc(F)cc1 | 4 | 9 | -8 | 3 | -12
COc1ccc(C(=O)OCC2CC(c3ccccc3)N(C)O2)cc1 (stereo not drawn) | 10 | -47 | 47* | 7 | -24
CCOC(=O)Cc1csc(NC(=O)c2c(-c3c(Cl)cccc3Cl)noc2C)n1 | -11 | 7 | -7 | 7 | -10
C=CCNc1nnc(SC2CC(=O)N(c3ccc(OCCC)cc3)C2=O)s1 (stereo not drawn) | -11 | 5 | -5 | -31 | -3
CSc1ccc(-c2nnn(Cc3ccccn3)n2)cc1 | 12 | 11 | -11 | 8 | -15
CC(=O)c1c(C)[nH]c(C(=O)OCc2nnc(-c3ccccc3)o2)c1C | 16 | ? | -42 | 46 | 10
Cc1ccc(/C(O)=C2/C(=O)C(=O)OC2c2ccc(Cl)cc2)cc1 (stereo not drawn) | 0 | 6 | -6 | 6 | 5
Cn1c(=O)n(C)c2cc(S(=O)(=O)O)ccc21 | -22 | -7 | 7 | -21 | 10
SMILES | VCAM1 TNFa inh | IL1B NFkB pot | NFkB transloc inh | HUVEC tox TNFa | HUVEC tox IL1B
O=C(OCCCN=C1NS(=O)(=O)c2ccccc21)c1ccc(F)cc1 | 6 | -7 | 7 | 4 | 5
CCOC(=O)CSc1nnc(Cc2ccc(OC)cc2)n1-c1ccccc1 | 6 | 7 | -7 | -27 | -3
CN(CC(=O)O)S(=O)(=O)c1ccc(F)cc1 | -14 | 4 | -4 | -10 | -28
Cc1ccc(NC(=O)c2ccc(N3C(=O)C4CC=C(Cl)CC4C3=O)cc2)cc1 (stereo not drawn) | 10 | -65 | 6 | 23 | -27
O=C(C1CCN(S(=O)(=O)N2CCCC2)CC1)N1CCCCC1 | -2 | . | . | -20 | .
COn1c2c(c3c4no[n+]([O-])c4ccc31)CCCC2 | 5 | 12 | -12 | 5 | 8
O=C1OC(c2ccccc2)/C(=C(/O)c2ccc(Cl)cc2)C1=O (stereo not drawn) | 16 | -38 | 38* | 9 | 10
O=C(c1cc2ccccc2o1)N1CCN(c2ccccc2Cl)CC1 | -13 | -18 | 18 | -19 | 93*
COC(=O)c1ccccc1Sc1c(/C=N/OC(=O)c2ccccc2)c(C(F)(F)F)nn1C | 5 | -45 | 44* | 31 | 30
CCOC(=O)CCc1c(C)c2c(C)nn(-c3ccccc3)c2[nH]c1=O | 10 | -32 | 32* | -29 | -38
O=C1CC(=O)N(Cc2ccco2)C(=S)N1 | 1 | -32 | 32* | 56 | 5
Cc1ccc(N(C)C(=O)N2CCN(c3ccccn3)CC2)cc1 | 20 | 67* | -67 | -15 | 46
Cc1cc(C)n(-c2nc3ccccc3[nH]c2=O)n1 | -16 | 3 | -3 | -19 | 87*
O=C(c1ccc(Cl)c(S(=O)(=O)NCc2ccco2)c1)N1CCN(c2ccc(F)cc2)CC1 | -6 | -36 | 36* | -31 | -6
COc1ccccc1N1CCN(C(=O)CSc2nnc3n2C(C)(C)Cc2ccccc2-3)CC1 | 2 | 1 | -1 | -28 | -19
C=CCn1c(SCC(=O)NC2CCCCC2)nnc1C(C)NC(=O)c1cccs1 (stereo not drawn) | -15 | 13 | -13 | -17 | -54
COC(=O)c1c[nH]n2c(=O)cc(C)nc12 | -11 | -47 | 47* | -4 | 5
CCn1c(NCc2cccs2)nc2ccccc21 | 9 | -7 | 7 | -10 | 87*
O=C(Nc1ccc2snnc2c1)Nc1cccc2ccccc12 | -27 | -28 | 28 | -13 | 87*
COc1ccc(CC(=O)Nc2cccc(-c3nnc(-c4ccccc4)o3)c2)cc1OC | -11 | 10 | -10 | -3 | -31
COc1ccc2[nH]c(=O)c(CN(Cc3ccc(C)cc3)Cc3nnnn3CC3CCCO3)cc2c1 (stereo not drawn) | -18 | 2 | -2 | -16 | -30
CCc1[nH]nc2c1C(c1cccnc1)C(C#N)=C(N)O2 (stereo not drawn) | 12 | 43* | -43 | -3 | -115
CCOC(=O)c1cnn(-c2nc(CC)nc3sc4c(c23)CCC4)c1N | 92* | -9 | 10 | 76 | -30
COC(=O)C(O)(CC(=O)Nc1ccc(Cl)cc1F)C(F)(F)F (stereo not drawn) | 9 | -32 | 32* | -16 | 30
CN(c1ccccc1)S(=O)(=O)c1cccc(C(=O)N2CCN(c3ccccn3)CC2)c1 | 42 | -2 | 2 | 82* | 5
NC1=NC(=O)CC(C(=O)NCCc2ccccc2)S1 (stereo not drawn) | 30 | -47 | 47* | 5 | 2
O=C1c2cccc3c([N+](=O)[O-])ccc(c23)C(=O)N1c1ccccn1 | 33 | . | . | 43 | .
COC(=O)CCS(=O)(=O)c1ccc(Cl)c(Cl)c1 | -4 | 15 | -15 | -4 | 95*
